Experimental data from PubChem BioAssay (EPA / NIEHS).
Results filed as inconclusive are left out. Activity calls are given as the source filed them. The calls were made as follows, unless noted: active = hit-call score of the fitted dose curve at least 0.9, where 1 is the maximum; inconclusive = response in the unintended direction; inactive = score below 0.9.

Columns and labels:
[1] = Tanguay_ZF_120hpf_PE_legacy: (Legacy) Oregon State University Tanguay Lab 120 Hour Post-fertilization zebrafish Assay for Pericardial Edema (AID 2283640);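 as to AC50: potency for increased incidence of pericardial edema versus DMSO baseline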
How it was run: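 Tropical 5D wild-type zebrafish embryos were statically exposed until 120 hpf at 28C, with 0.64% DMSO final. Pericardial edema was scored by brightfield as present or absent; endpoints were not scored in dead embryos.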

[2] = Tanguay_ZF_120hpf_BRAI_legacy: (Legacy) Oregon State University Tanguay Lab 120 Hour Post-fertilization zebrafish Assay for Brain Malformation (AID 2283641)
How it was run: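 Tropical 5D wild-type zebrafish embryos exposed statically until 120 hpf at 28C, 0.64% DMSO final, sealed and dark. Brain malformation scored present/absent by brightfield at 120 hpf; dead embryos excluded. Trimethyltin chloride 5uM positive control.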

[3] = Tanguay_ZF_120hpf_SOMI_legacy: (Legacy) Oregon State University Tanguay Lab 120 Hour Post-fertilization zebrafish Assay for Somite Malformation (AID 2283647)
How it was run: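 Dechorionated Tropical 5D wild-type zebrafish embryos, one per well from 6 hpf, statically exposed at 28C to 120 hpf in 0.64% DMSO; somite malformation scored present/absent by brightfield; trimethyltin 5 uM positive control; dead embryos not scored.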

[4] = Tanguay_ZF_120hpf_PFIN_legacy: (Legacy) Oregon State University Tanguay Lab 120 Hour Post-fertilization zebrafish Assay for Pectoral Fin Malformation (AID 2283648);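 also: each larva judged yes or no for fin defect by brightfield with dead larvae skipped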
How it was run: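 Tropical 5D wild-type embryos, dechorionated with pronase at 4 hpf, were placed singly in wells at 6 hpf and statically exposed until 120 hpf at 28C, sealed and dark, with 0.64% (vol/vol) final DMSO; pectoral fin malformation scored present/absent.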

[5] = Tanguay_ZF_120hpf_CFIN_legacy: (Legacy) Oregon State University Tanguay Lab 120 Hour Post-fertilization zebrafish Assay for Caudal Fin Malformation (AID 2283649)
How it was run: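 Dechorionated Tropical 5D wild-type embryos, one per well from 6 hpf, static exposure to 120 hpf at 28C in 0.64% DMSO. Caudal fin malformation scored by brightfield as present/absent; not scored in dead embryos.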

[6] = Tanguay_ZF_120hpf_PIG_legacy: (Legacy) Oregon State University Tanguay Lab 120 Hour Post-fertilization zebrafish Assay for Pigmentation Malformation (AID 2283650)
How it was run: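 Tropical 5D wild-type zebrafish embryos, dechorionated with pronase at 4 hpf, were exposed singly from 6 hpf to 120 hpf statically at 28C in sealed, dark plates with 0.64% DMSO; pigmentation scored present/absent by brightfield microscopy, fitted against DMSO.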

[7] = Tanguay_ZF_120hpf_CIRC_legacy: (Legacy) Oregon State University Tanguay Lab 120 Hour Post-fertilization zebrafish Assay for Circulatory Malformation (AID 2283651)
How it was run: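 Tropical 5D wild-type embryos, dechorionated with pronase at 4 hpf, were placed singly in wells at 6 hpf and exposed statically at 28C to 120 hpf (0.64% DMSO final). Circulatory malformation was scored present/absent by brightfield microscopy.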

[8] = Tanguay_ZF_120hpf_SWIM_legacy: (Legacy) Oregon State University Tanguay Lab 120 Hour Post-fertilization zebrafish Assay for Swim Bladder Malformation (AID 2283654);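 also: swim bladder malformation in each larva scored yes or no under brightfield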
How it was run: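 Dechorionated Tropical 5D wild-type embryos, placed singly from 6 hpf, were statically exposed at 28C to 120 hpf with 0.64% DMSO final; swim bladder malformation was scored present/absent by brightfield microscopy, gain of signal relative to DMSO controls.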

[9] = read-out: kallikrein-3 (KLK3), KLK3 (gene 354); assay: LTEA_HepaRG_KLK3: Life Technologies and Expression Analysis (LTEA) Assay for kallikrein-3 (KLK3) using HepaRG (AID 2283652; active = hit-call score of the fitted dose curve at least 0.9, where 1 is the maximum; inactive = score below 0.9); conditions: mRNA level, 48 h; actives raise or lower the signal
How it was run: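 Differentiated human HepaRG cells in serum-free induction medium exposed 48 h in duplicate, eight-point half-log series from 100 uM in 0.5% DMSO. KLK3 mRNA by qRT-PCR, normalised to ACTB, GAPDH, POLR2A; bidirectional fit versus DMSO.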

[10] = read-out: solute carrier (SLC22A6), SLC22A6 (gene 9356); assay: LTEA_HepaRG_SLC22A6: Life Technologies and Expression Analysis (LTEA) Assay for solute carrier (SLC22A6) using HepaRG (AID 2283653; active = hit-call score of the fitted dose curve at least 0.9, where 1 is the maximum; inactive = score below 0.9); conditions: mRNA level, 48 h; actives raise or lower the signal
How it was run: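 Differentiated HepaRG cells exposed 48 h in serum-free induction medium to 8 half-log concentrations, top 100 uM, in 0.5% DMSO; SLC22A6 mRNA by Fluidigm qRT-PCR normalized to ACTB, GAPDH, POLR2A, fitted bidirectionally versus DMSO.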

Measured: AC50

CCCCCCC(=O)O
not listed: [8] | [9] | [10]
inactive: all other assays above

Nc1cccc2c(N)cccc12
inactive: [1] | [2] | [3] | [4] | [5] | [6]

CCc1nn(C2CCCCC2)c2cc(C3(C#N)CCC(C(=O)O)CC3)ccc12 (centres undefined)
active: [1] 0.27 µM | [2] 2.71 µM | [4] 0.563 µM | [5] 0.15 µM
inactive: [6] | [7]

Cc1oc(-c2ccccc2)nc1CCOc1ccc(C[C@H](Nc2ccccc2C(=O)c2ccccc2)C(=O)O)cc1
inactive: [1] | [2] | [3] | [4] | [5] | [6]

CC(C)(C)c1ccc(O)c(C(C)(C)C)c1
inactive: [1] | [2] | [4] | [5] | [6] | [7]

Cc1cc(CCN2CCN(c3nsc4ccccc34)CC2)cc2c1NC(=O)CC2(C)C
active: [1] 2.96 µM | [2] 5.16 µM | [4] 5.62 µM | [5] 6.48 µM | [6] 6.31 µM | [7] 5.83 µM

CC[C@H](C)[C@@H](C(=O)O)n1sc2ccccc2c1=O
inactive: [1] | [2] | [4] | [5] | [6] | [7]

COC(=O)CCCCC(=O)OC
inactive: [1] | [2] | [4] | [5] | [6] | [7]

NC(=O)N(O)[C@@H]1C=C[C@H](Oc2cccc(Oc3ccc(F)cc3)c2)C1
inactive: [1] | [2] | [3] | [4] | [5] | [6]

NC(=O)N1C(=O)C(C(=O)c2cc(Cl)cs2)c2cc(F)c(Cl)cc21 (centres undefined)
not listed: [9] | [10]
inactive: all other assays above

CCC(C)(C)C1CCC(O)CC1 (centres undefined)
inactive: [1] | [2] | [4] | [5] | [6]

CCCCCCCCCCCCN1CCCC1=O
inactive: [2] | [4] | [6] | [7]
active: [1] 35.8 µM | [5] 41 µM

COCC(C)O (centres undefined)
inactive: [1] | [2] | [3] | [4] | [6]

O=[N+]([O-])c1ccc(O)cc1
not listed: [9] | [10]
inactive: all other assays above

CCCOC(=O)c1ccc(O)cc1
active: [1] 11 µM | [2] 41.4 µM | [3] 33.3 µM | [4] 45.8 µM | [5] 75.8 µM | [6] 49.1 µM | [7] 40.1 µM | [8] 10.6 µM

OC1CCCCC1
inactive: [1] | [2] | [4] | [5] | [6]

CC(=O)CC(C)(C)O
not listed: [8] | [9] | [10]
inactive: all other assays above

CCCCOCCO
inactive: [1] | [2] | [4] | [5] | [6] | [7]

CN1CCN(c2ccccc2/C=C2\SCCN(c3ccc(Cl)c(Cl)c3)C2=O)CC1
inactive: [1] | [2] | [4] | [5] | [6] | [7]

CCCCCCCCOC(=O)CCCCCCCCC(=O)OCCCCCCCC
inactive: [1] | [2] | [4] | [5] | [6]

CC1=C(/C=C/C(C)=C/C=C/C(C)=C/C(=O)O)C(C)(C)CCC1
active: [1] 0.193 µM | [2] 0.237 µM | [3] 0.323 µM | [4] 0.248 µM | [5] 0.186 µM | [6] 0.252 µM
inactive: [7]

O=C(O)Cc1cc(I)c(Oc2cc(I)c(O)c(I)c2)c(I)c1
active: [2] 0.00612 µM | [6] 0.0192 µM
inactive: [1] | [4] | [5] | [7]

CC[C@H](c1ccc(O)cc1)[C@@H](CC)c1ccc(O)cc1
inactive: [1] | [2] | [4] | [5] | [6] | [7]

CCCCCCCCC(=O)O
inactive: [1] | [2] | [4] | [5] | [6] | [7]

Oc1cccc(O)c1
inactive: [1] | [2] | [3] | [6] | [7]

c1ccc2c(c1)ccc1ccccc12
inactive: [1] | [2] | [4] | [5] | [6] | [7]

CC(C)(C)c1cccc(C(C)(C)C)c1O
inactive: [1] | [2] | [3] | [6] | [7]

CCCCC(CC)COC(=O)CCCCC(=O)OCC(CC)CCCC (centres undefined)
not listed: [8] | [9] | [10]
inactive: all other assays above

CC(C)(C)CC(C)(C)c1ccc(O)c(-n2nc3ccccc3n2)c1
inactive: [1] | [2] | [4] | [5] | [6] | [7]

ClC1=C(Cl)C(Cl)(Cl)C(Cl)=C1Cl
not listed: [4] | [7] | [8]
inactive: all other assays above

CN1CCC[C@H]1c1cccnc1
inactive: [1] | [2] | [4] | [5] | [6]

CCc1ccc(CCOc2ccc(CC3SC(=O)NC3=O)cc2)nc1 (centres undefined)
inactive: [1] | [2] | [4] | [5] | [6] | [7]

Oc1cc2ccccc2c2ccccc12
active: [1] 31.9 µM | [2] 36.2 µM | [4] 12.1 µM | [5] 36.5 µM | [6] 12.9 µM | [7] 10.2 µM | [8] 10.3 µM

O=c1c(-c2ccc(O)cc2)coc2cc(O)ccc12
inactive: [1] | [4] | [6] | [7] | [8]

CN(C)C=O
inactive: [2] | [4] | [5] | [6] | [7] | [8]

CCCCCCCC(=O)O
not listed: [3] | [9] | [10]
inactive: all other assays above

CC(C)CCCCCCOC(=O)CCCCC(=O)OCCCCCCC(C)C
inactive: [1] | [2] | [5] | [6] | [7]

CCCCC(CC)COC(=O)CCCCC(=O)OCc1ccccc1 (centres undefined)
inactive: [1] | [2] | [4] | [5] | [7]

c1ccc2cc3c(ccc4ccccc43)cc2c1
active: [1] 33.4 µM | [2] 48.5 µM
inactive: [5] | [6] | [7] | [8]

CCN(CC)CCNc1ccc(CNC=O)c2sc3ccc(OC)cc3c(=O)c12
inactive: [1] | [2] | [5] | [6] | [7]

Cc1cc(C)c(O)c(C)c1
inactive: [1] | [3] | [4] | [5] | [6]

c1ccc2c(c1)Cc1ccccc1-2
inactive: [1] | [2] | [5] | [6]

C[C@@H]1C[C@H]2[C@@H]3CCC4=CC(=O)C=C[C@]4(C)[C@@]3(F)[C@@H](O)C[C@]2(C)[C@@]1(O)C(=O)COP(=O)(O)O
not listed: [3] | [9] | [10]
inactive: all other assays above

CC(=O)NC1(c2cccc(F)c2)CCN(CC[C@@]2(c3ccc(Cl)c(Cl)c3)CN(c3ccccc3)C(=O)CO2)CC1
not listed: [3] | [9] | [10]
inactive: all other assays above

O=C(OCCOCCOC(=O)c1ccccc1)c1ccccc1
not listed: [3]
inactive: all other assays above

CC#C[C@]1(O)CC[C@H]2[C@@H]3CCC4=CC(=O)CCC4=C3[C@@H](c3ccc(N(C)C)cc3)C[C@@]21C
inactive: [5] | [6] | [7] | [8]
active: [1] 73.3 µM

CCC(=C(c1ccc(O)cc1)c1ccc(OCCN(C)C)cc1)c1ccccc1
inactive: [3] | [4] | [7] | [8]

OC1CCC(C2CCCCC2)CC1 (centres undefined)
not listed: [3] | [9] | [10]
inactive: all other assays above

COc1ccc([N+](=O)[O-])cc1N
inactive: [1] | [4] | [5] | [7]

CCCCCCCCCCCCCCCS(=O)(=O)Oc1ccccc1
inactive: [1] | [3] | [4] | [5] | [6] | [7]

C=C(C)C(=O)OCCC(F)(F)C(F)(F)C(F)(F)C(F)(F)C(F)(F)C(F)(F)F
not listed: [2] | [3] | [8]
inactive: all other assays above

CCCCCCCCCCCCc1ccccc1S(=O)(=O)O
inactive: [1] | [4] | [5] | [7]

CC(C)(C)c1cc(C(C)(C)C)c(O)c(C(C)(C)C)c1
not listed: [3] | [8] | [9]
inactive: all other assays above

CCCOc1sc(C(=O)N2CCC(c3cc(CN)ccc3F)CC2)c(C)c1Br
inactive: [1] | [2] | [4] | [7]

CC(O)CO (centres undefined)
not listed: [3] | [8] | [9]
inactive: all other assays above

COCC(C)OCC(C)O (centres undefined)
inactive: [1] | [2] | [4] | [7]

CCOC(=O)CC(O)(CC(=O)OCC)C(=O)OCC
inactive: [1] | [2] | [4] | [6] | [7]

C#C[C@]1(O)CC[C@H]2[C@@H]3CCC4=CC(=O)CC[C@@H]4[C@H]3CC[C@@]21C
inactive: [1] | [4] | [5] | [6] | [10]

OCCC(F)(F)C(F)(F)C(F)(F)C(F)(F)C(F)(F)C(F)(F)F
inactive: [1] | [2] | [5] | [6] | [7] | [8]

N#C[C@@H]1CC(F)(F)CN1C(=O)CNC1CC2CCC(C1)N2c1ncccn1 (some centres undefined)
inactive: [2] | [4] | [5] | [6] | [7]

OCCC(F)(F)C(F)(F)C(F)(F)C(F)(F)C(F)(F)C(F)(F)C(F)(F)C(F)(F)F
inactive: [2] | [4] | [5] | [6] | [7]

O=C(O)c1ccccc1C(c1ccc(O)cc1)c1ccc(O)cc1
inactive: [1] | [4] | [5] | [6] | [7]
